The list is not random: actives were taken first. Their share in the collection is about 3.7%.
PTHR1 ag: activates the human parathyroid hormone receptor PTHR1; Potency, µM (doses to about 115 µM), inactives show top-dose activation, actives largely listed as activators; HEK293 GP2 PTHR1 cells, GloSensor cAMP luminescence, 1 h; Q03431; actives 0.075% (n = 410,000); note: potency is the fitted concentration of half-maximal effect; nearly all actives have a fitted effect of over 55% in size
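HEK-293-derived GP2 cells expressing PTHR1 and a GloSensor cAMP reporter, 3,000/well, plated overnight, given luciferin plus IBMX (each 0.5 mM as added) for 1 h at 37 °C, then compound for 1 h at 37 °C. Luminescence was read after 15 min at room temperature.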
D3 ag: D3 dopamine receptor (human) agonism; max activation, %; D3R DiscoveRx beta-arrestin cells, luminescence, 90 min; actives 0.58% (n = 410,000); in the data active = max activation above about 30%; note: 0% is about no effect
Target sequence (P35462 whole entry, looked up): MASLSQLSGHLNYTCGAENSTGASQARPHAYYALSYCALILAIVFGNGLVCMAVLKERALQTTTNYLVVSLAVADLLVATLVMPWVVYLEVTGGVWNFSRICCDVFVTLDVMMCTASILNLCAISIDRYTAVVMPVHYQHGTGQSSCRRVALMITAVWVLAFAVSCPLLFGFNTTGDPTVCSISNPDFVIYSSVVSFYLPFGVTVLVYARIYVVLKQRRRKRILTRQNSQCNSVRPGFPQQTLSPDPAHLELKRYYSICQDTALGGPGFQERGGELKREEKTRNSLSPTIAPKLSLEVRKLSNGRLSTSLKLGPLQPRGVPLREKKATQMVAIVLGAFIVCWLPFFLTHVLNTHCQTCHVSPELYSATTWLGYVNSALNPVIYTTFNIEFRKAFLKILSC
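Agonist-mode cell screen: cells plated at 1500/well and incubated overnight at 37 °C, then exposed to library compounds for 90 min at 37 °C. Detection reagent was added for 30–60 min at room temperature, and luminescence was read.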
B2AR arrestin: recruits beta-arrestin to the human beta2-adrenergic receptor. P07550. beta-arrestin recruitment to beta2AR, cell-based reporter. Potency, µM (series often up to 46.1 µM), inactives show top-dose activation, hits mostly activators. actives 0.02% (n = 330,000);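 note: potency is the fitted concentration of half-maximal effect; 0% = DMSO controls and full agonism = EC100 isoproterenol or metaproterenol; nearly all actives have a fitted effect of over 65% in size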
BRCA1 expr up: activators of BRCA1 expression; MCF7-BRCA1-FFLuc reporter, luminescence, 48 h; response scale: scaled: vehicle 0%, 10 µM genistein 100%; Potency, µM (series often up to 46.1 µM), inactives show top-dose activation, hits mostly activators; actives 1.1% (n = 380,000); note: potency is the fitted concentration of half-maximal effect; nearly all actives have a fitted effect of over 80% in size
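Reporter cells (MCF7, BRCA1 promoter-firefly luciferase) received library compounds across a concentration series for 48 h. End-point luminescence was measured and concentration-effect curves derived after normalization.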
D3 antag: antagonists of human D3 dopamine receptor; P35462; D3R cells, DiscoveRx beta-arrestin luminescence, antagonist mode; active compounds read low; max response, negative = inhibition, %; actives 2.5% (n = 360,000); AID 652054; in the data active = max response below about -50%; inconclusive = no clear call, values can overlap the other calls; note: % is set by controls: 0 for no effect and ±100 for the full control effect
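Cells expressing the human receptor were seeded at 1500 cells/well, incubated overnight at 37 degrees C in 5% CO2, then exposed to library compounds with dopamine controls for 90 minutes at 37 degrees C before luminescent detection.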
RGS4 inhibitor: inhibitors of human regulator of G protein signaling 4. P49798. Transcreener GDP fluorescence polarization, RGS4-accelerated GTP hydrolysis. Potency, µM (titrated, usually from 114 µM), inactives show top-dose activity change, negative = inhibition, hits mostly inhibitors. actives 0.039% (n = 390,000). AID 504845; note: potency is the fitted concentration of half-maximal effect; % is set by controls: 0 for no effect and ±100 for the full control effect; nearly all actives have a fitted effect of over 75% in size
Target sequence (P49798 whole entry, looked up): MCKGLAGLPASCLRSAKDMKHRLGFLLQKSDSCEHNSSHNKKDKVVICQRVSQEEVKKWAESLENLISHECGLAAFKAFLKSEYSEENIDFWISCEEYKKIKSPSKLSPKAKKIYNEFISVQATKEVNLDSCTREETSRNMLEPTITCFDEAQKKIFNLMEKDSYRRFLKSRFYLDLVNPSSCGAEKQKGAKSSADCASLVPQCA
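MLSMR compounds (23 nl, pin-transferred) preincubated 10 min at room temperature with a 500nM (2x) first reagent, then RGS4 at 900nM (2x) plus Transcreener GDP mix added; fluorescence polarization (620/688 nm) read before and after 90 min at 30 °C.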
* marks the source's active call; other numbers are inactive results; i = inactive; ? = inconclusive; · = no result given; [ ] = another dose, or the depositor's remark. Unless noted, calls come from the whole dose curve; as a rule, active = well fitted curve in the direction sought with a large enough effect; inconclusive = small, poorly fitted or top-dose-only effect, or another doubt; inactive = no such curve, though single readings can be large; an effect the other way counts as inactive or inconclusive.

SMILES	PTHR1 ag	D3 ag	B2AR arrestin	BRCA1 expr up	D3 antag	RGS4 inhibitor
Cc1csc(NC(=O)CCNS(=O)(=O)c2ccc3c(c2)c(=O)n(C)c(=O)n3C)n1	i	24	-1%	14%	-93*	-10%
CC(=O)N1CCCc2cc(S(=O)(=O)N3CCCC(C(=O)Nc4cc(Cl)ccc4C)C3)ccc21 (stereo not drawn)	-61%	2	·	·	·	-21%
CN(C)CCCOC(=O)N1c2ccccc2C=Cc2ccccc21	-20%	-2	-1%	1%	-61*	6%
COCC(=O)Nc1cc(Cl)ccc1C	-58%	-2	0%	-18%	9	6%
CN(CCC#N)C(=O)COC(=O)c1nn(-c2ccccc2)c(=O)c2ccccc12	-24%	-7	0%	14%	-58*	1%
CN(C(=O)c1ccc(NC(=O)Cc2ccc(NC(=O)C3CCN(C(=O)c4ccccc4)CC3)cc2)cc1)C1CC1	?	-45	0%	?	-99*	-5%
CCN1C(=O)/C(=C/C=C2\C=CN(CC)c3ccccc32)SC1=S	i	-9	-1%	6.3µM*	-15	-26%
O=C(CSc1nnc(-c2cccc(Cl)c2)o1)Nc1ccc2c(c1)OCCO2	i	1	0%	7.9µM*	8	13%
COC(=O)c1ccc(NC(=O)CN(c2ccc(OC)cc2)S(C)(=O)=O)cc1	i	-2	0%	11µM*	-18	-16%
COc1ccc(NC(=O)C2CCN(C(=O)c3ccccc3)CC2)cc1OC	8%[57.5 µM]	0	0%	9%	-21	12%
N#C/C(=C\c1ccc(-c2cc(Cl)ccc2Cl)o1)C(=O)Nc1ccccc1C(=O)O	-16%	33*	·	·	·	-49%
Cc1ccc(CNC(=O)C2CCN(C(=O)Nc3ccc(C)cc3)CC2)cc1	-14%	-3	0%	0%	-6	14%
CCc1noc(C)c1C(=O)Nc1ccc(-c2nnc3n2CCCCC3)cc1	-10%	5	0%	19%	22	7%
Fc1ccc(NC(=S)Nc2nccs2)cc1	-38%	4	11%	3.2µM*	18	?
Nc1cnccc1Oc1cccc(C(F)(F)F)c1	-20%	2	·	-13%	11	-11%
C=C1C(=O)[C@]23C[C@H]1CCC2[C@]1(C)CCC[C@@](C)(C(=O)O)C1C[C@@H]3O (stereo partly drawn)	-44%	-13	·	-76%	-89*	·
COc1cccc(-c2onc3ccc(C4(C)OCCO4)cc23)c1	-21%	32*	0%	?	27	-6%
Cc1ccc(C)c(N2CCN(c3nc4c(S(=O)(=O)c5ccccc5)nnn4c4ccc(Cl)cc34)CC2)c1	i	4	·	·	·	14%
CNc1c(Cl)cc(C=O)cc1Cl	·	·	·	8%	·	·
CCN(CC)C(=O)c1[nH]cnc1C(=O)NCC(=O)OCc1ccccc1	i	39*	0%	8%	45	18%
CCCOC(=O)c1c(NC(=O)/C=C/c2cnn(C)c2C)sc(C(=O)OCC)c1C	i	20	2%	3%	36	7%
CC(NS(=O)(=O)c1ccc(Br)cc1)C(c1cccs1)N1CCN(C)CC1 (stereo not drawn)	i	-10	0%	-21%	-52*	-11%
CCOC(=O)C1=NN(C(=O)c2ccc(C)cc2)C(O)(c2ccc(Cl)cc2)C1 (stereo not drawn)	-19%	-9	0%	3%	-57*	-25%
COc1nc(NCCc2ccc(OC)c(OC)c2)nc(Nc2ccccc2)n1	-38%	21	0%	43%	8	13%
O=C(NCC1CCCO1)C1CCCN(S(=O)(=O)c2ccc(Cl)cc2)C1 (stereo not drawn)	-7%	34*	0%	2%	16	-11%
SMILES	PTHR1 ag	D3 ag	B2AR arrestin	BRCA1 expr up	D3 antag	RGS4 inhibitor
CCCCCn1cnc2sc(CC)cc2c1=O	-13%	5	-1%	?	8	-2%
COc1ccc(-n2nnnc2C(c2cccs2)N2CCN(C/C=C/c3ccccc3)CC2)cc1 (stereo not drawn)	-5%	-23	·	-12%	-60*	·
N#C/C(=C\c1ccc(OCc2ccccc2)cc1)C(=O)Nc1ccc(C(=O)O)cc1	-10%	-21	0%	11µM*	-12	-29%
CC(C)(C)c1cc(C(=O)N/N=C/c2cc3c(cc2Br)OCO3)n[nH]1	-13%	-24	0%	6%	-88*	5%
COc1ccc(-c2nnc(SCC(=O)Nc3ccc(C)c(C)c3)s2)cc1	-34%	3	·	·	·	-24%
O=C(Nc1nnc(CC2=CCCCC2)s1)c1cccs1	-30%	-3	0%	6.3µM*	0	-39%
COc1ccc(NC(=O)CSc2nnc(C3CCCCC3)o2)c(OC)c1	26%	2	0%	2%	-9	1%
CC#CCOC(=O)c1c(C)nc2sc3c(c2c1N)CC[C@@H](O)C3	·	·	·	1%	·	·
CC(C)Cn1cc(C(=O)NCCCN2CCC(C)CC2)c2c3ccccc3n(C)c2c1=O	-16%	-42	·	0%	-83*	-11%
OC(CNC1CCCCCC1)COc1cccc2ccccc12 (stereo not drawn)	-20%	-20	0%	-64%	-75*	7%
CC(=C\c1ccccc1)/C=C1/SC(=S)N(CC(=O)O)C1=O	·	-1	·	·	·	·
Cc1nc([N+](=O)[O-])cn1CC(O)c1ccc2c(c1)OCO2 (stereo not drawn)	·	·	·	9%	·	·
CCOC(=O)CN(C(=O)CSc1nnc2c(n1)[nH]c1c(C)cc(C)cc12)c1ccccc1	·	·	0%	·	·	·
Cc1c(/C=N/NC(=O)c2ccc(O)cc2)c2ccccn2c1C(=O)c1ccc(F)cc1	-16%	-9	2%	-61%	-28	-51%
O=C(CCC1CCCN(c2ncccn2)C1)NCc1ccc(F)c(F)c1 (stereo not drawn)	i	1	0%	-4%	2	-12%
Cc1ccc[n+](C(C)C(=O)Nc2ccc(C)c([N+](=O)[O-])c2)c1 (stereo not drawn)	-20%	-11	-1%	23%	-70*	-6%
CC(=O)c1ccc(S(=O)(=O)N2CCN(C(=O)c3ccc(-n4nc(C)c(Cl)c4C)cc3)CC2)cc1	-50%	77*	0%	-36%	18	19%
Cc1cc(C(=O)COC(=O)c2ccccc2O)c(C)n1Cc1cccs1	-38%	17	0%	-92%	29	-33%
O=C(NCc1ccco1)C(c1ccc(F)cc1)N(C(=O)Cc1cccs1)c1cccnc1 (stereo not drawn)	-13%	6	0%	-18%	-23	-4%
Cc1nc(C(F)(F)F)ccc1C(=O)N1CCC1(C)C(=O)NS(=O)(=O)c1cccc(Cl)c1 (stereo not drawn)	-23%	3	·	15%	0	·
